Measurements taken from the supplement of paper PMC13380429.
Counter-ions that a name gives are not always drawn.

System: Vero E6 infected with SARS-CoV-2
Assay: inhibition of SARS-CoV-2 cytopathic effect; higher = more antiviral protection, active = above 15
Details: 48 h

Measured: inhibition of SARS-CoV-2 cytopathic effect

CCCc1nc2c(C)cc(-c3nc4ccccc4n3C)cc2n1Cc1ccc(-c2ccccc2C(=O)O)cc1 [telmisartan]
inactive: 1 nM -1.56% | 8.33 nM -2.17% | 100 nM -4.81% | 833.33 nM 2.3% | 10000 nM 1.33%

Cc1cc(SCc2sc(-c3ccc(C(F)(F)F)cc3)nc2C)ccc1OCC(=O)O
inactive: 1 nM -0.18% | 8.33 nM 1.2% | 100 nM 0.1% | 833.33 nM 1.79% | 10000 nM -2.99%

CN1CCN(c2ccc(Nc3ncc4cc(C#N)c(=O)n(C5CCCC5)c4n3)cc2)CC1
inactive: 1 nM 1.39% | 8.33 nM 1.36% | 100 nM -0.35% | 833.33 nM -6.03% | 10000 nM -6.23%

CCC(CC)(CC(=O)Nc1cccc(/C=C/c2nc(C3CCC3)cs2)c1)C(=O)O [cinalukast]
inactive: 1 nM -1.61% | 8.33 nM 0.18% | 100 nM 0.24% | 833.33 nM 0.4% | 10000 nM 1.8%

CCc1cc2c(cc1CC)CC(NC[C@H](O)c1ccc(O)c3[nH]c(=O)ccc13)C2 [indacaterol]
inactive: 1 nM -4.02% | 8.33 nM -0.7% | 100 nM -0.83% | 833.33 nM -1.99% | 10000 nM -2.01%

NNCCc1ccccc1 [phenelzine]
inactive: 1 nM 1.22% | 8.33 nM -0.85% | 100 nM -0.27% | 833.33 nM -0.81% | 10000 nM 3%

COc1ccc(C(=O)c2c(C)n(CCN3CCOCC3)c3ccccc23)cc1 [pravadoline]
inactive: 1 nM 3.43% | 8.33 nM 2.8% | 100 nM -0.1% | 833.33 nM -1.26% | 10000 nM -0.15%

Clc1ccc(C(Cn2ccnc2)OCc2c(Cl)cccc2Cl)c(Cl)c1 (stereo not given) [isoconazole]
inactive: 1 nM 0.43% | 8.33 nM 0.08% | 100 nM 1.75% | 833.33 nM 1.3% | 10000 nM -2.37%

CCCCCOC(=O)Nc1nc(=O)n([C@@H]2O[C@H](C)[C@@H](O)[C@H]2O)cc1F [capecitabine]
inactive: 1 nM -2.56% | 8.33 nM 0.42% | 100 nM -1.36% | 833.33 nM -0.59% | 10000 nM -1.14%

NC[C@H]1O[C@H](O[C@H]2[C@H](O)[C@@H](O[C@H]3O[C@H](CO)[C@@H](O)[C@H](N)[C@H]3O)[C@H](N)C[C@@H]2N)[C@H](O)[C@@H](O)[C@@H]1O [kanamycin]
inactive: 1 nM 1.47% | 8.33 nM 2.23% | 100 nM 2.41% | 833.33 nM 3.53% | 10000 nM -0.06%

CC(C)CN(C[C@@H](OP(=O)(O)O)[C@H](Cc1ccccc1)NC(=O)O[C@H]1CCOC1)S(=O)(=O)c1ccc(N)cc1 [fosamprenavir]
inactive: 1 nM -0.69% | 8.33 nM 0.83% | 100 nM 0.76% | 833.33 nM -0.52% | 10000 nM -2.55%

CO/N=C(\C(=O)N[C@@H]1C(=O)N2C(C(=O)O)=CCS[C@H]12)c1csc(N)n1 [ceftizoxim]
inactive: 1 nM -1.24% | 8.33 nM -13.2% | 100 nM -0.8% | 833.33 nM 0.85% | 10000 nM 0.82%

O=c1[nH]c(CCl)nc2sc3c(c12)CCCC3
inactive: 1 nM -1.17% | 8.33 nM -1.84% | 100 nM -1.12% | 833.33 nM 0.17% | 10000 nM 12.3%

CC(C)(C)NCC(O)c1cc(Br)no1 (stereo not given) [broxaterol]
inactive: 1 nM -1.51% | 8.33 nM -0.09% | 100 nM -1.23% | 833.33 nM -0.44% | 10000 nM -2.74%

COc1ccc(-c2ccc(=N)n(CCCC(=O)O)n2)cc1 [gabazine]
inactive: 1 nM 0.8% | 8.33 nM 2.86% | 100 nM 5.99% | 833.33 nM -1.31% | 10000 nM -0.62%

CCC(=O)N1CCN(c2ccc(-n3c(=O)ccc4cnc5ccc(-c6cnc7ccccc7c6)cc5c43)cc2C(F)(F)F)CC1 [torin-1]
inactive: 1 nM 1.59% | 8.33 nM -1.08% | 100 nM 0.88% | 833.33 nM -0.28% | 10000 nM -0.2%

CCN1CCC(n2cc(CNc3cc(Cl)c4ncc(C#N)c(Nc5ccc(F)c(Cl)c5)c4c3)nn2)CC1 [cot-inhibitor-2]
inactive: 1 nM 0.26% | 8.33 nM -1.48% | 100 nM 0.28% | 833.33 nM -0.75% | 10000 nM 14%

CC[C@@H]1C(=O)N(C)c2cnc(Nc3ccc(C(=O)N[C@H]4CC[C@H](N5CCN(CC6CC6)CC5)CC4)cc3OC)nc2N1C(C)C [volasertib]
inactive: 1 nM 4.01% | 8.33 nM -1.24% | 100 nM -0.02% | 833.33 nM -9.3% | 10000 nM -14.9%

O=c1c(-c2ccc(O)cc2)coc2cc(O)cc(O)c12 [genistein]
inactive: 1 nM -1.79% | 8.33 nM 1.66% | 100 nM 2.02% | 833.33 nM 3.3% | 10000 nM -1.82%

CC[C@H](C)n1cc(C)c2c(C(=O)NCc3c(C)cc(C)[nH]c3=O)cc(-c3ccc(N4CCNCC4)nc3)cc21
inactive: 1 nM 1.2% | 8.33 nM 2.76% | 100 nM 2.26% | 833.33 nM 1.5% | 10000 nM -4.63%

N=C(N)NCCCC[C@@H]1NC(=O)CCSSC[C@@H](C(N)=O)NC(=O)[C@@H]2CCCN2C(=O)[C@H](Cc2c[nH]c3ccccc23)NC(=O)[C@H](CC(=O)O)NC(=O)CNC1=O [eptifibatide]
inactive: 1 nM -0.98% | 8.33 nM 8.08% | 100 nM 3.25% | 833.33 nM 2.75% | 10000 nM -2.38%

CN(C)CCC=C1c2ccccc2C=Cc2ccccc21 [cyclobenzaprine]
inactive: 1 nM 0.3% | 8.33 nM 6.56% | 100 nM 3.92% | 833.33 nM -1.83% | 10000 nM -6.67%

O=c1[nH]ccc2cc(OC3CCNCC3)ccc12
inactive: 1 nM 1.91% | 8.33 nM 0.89% | 100 nM -0.08% | 833.33 nM -3.34% | 10000 nM -7.36%

O=C(O)C(O)C(O)C(=O)O (stereo not given) [tartaric-acid]
inactive: 1 nM -3.77% | 8.33 nM -4.25% | 100 nM -5.86% | 833.33 nM -1.6% | 10000 nM -0.64%

C=C[C@H]1CN2CC[C@H]1CC2C(OC(=O)OCC)c1ccnc2ccc(OC)cc12 (stereo in doubt) [quinine-ethyl-carbonate]
inactive: 1 nM 0.47% | 8.33 nM 2.1% | 100 nM 0.07% | 833.33 nM 6.66% | 10000 nM 5.77%

CN(C)CCc1ccc(O)cc1 [hordenine]
inactive: 1 nM 0.04% | 8.33 nM -0.27% | 100 nM 0.47% | 833.33 nM -2.27% | 10000 nM -0.68%

Fc1cc(F)c2c(c1)[C@H]1C=CC[C@H]1C(c1cccnc1)N2 (stereo not given in full) [Golgicide A]
inactive: 1 nM -0.89% | 8.33 nM 0.7% | 100 nM -0.27% | 833.33 nM -0.71% | 10000 nM -3.16%

Nc1nc(NCCc2ccc(O)cc2)nc2nc(-c3ccco3)nn12
inactive: 1 nM 0.11% | 8.33 nM -0.03% | 100 nM -0.54% | 833.33 nM -1.25% | 10000 nM -5.15%

CN[C@@H]1[C@H](O[C@H]2[C@H](O[C@H]3[C@H](O)[C@@H](O)[C@H](N=C(N)N)[C@@H](O)[C@@H]3N=C(N)N)O[C@@H](C)[C@]2(O)C=O)O[C@@H](CO)[C@H](O)[C@H]1O [STREPTOMYCIN SULFATE [5mM; 10% aq DMSO + 5mM ethanolamine]]
inactive: 1 nM -0.46% | 8.33 nM -1.64% | 100 nM -0.12% | 833.33 nM 1.53% | 10000 nM 0.2%

Nc1ccc(/N=N/c2ccccc2)c(N)n1 [phenazopyridine]
inactive: 1 nM 1.34% | 8.33 nM 0.46% | 100 nM 0.72% | 833.33 nM 1.24% | 10000 nM 0.27%

CC[C@]1(O)C[C@H]2CN(CCc3c([nH]c4ccccc34)[C@@](C(=O)OC)(c3cc4c(cc3OC)N(C=O)[C@H]3[C@@](O)(C(=O)OC)[C@H](OC(C)=O)[C@]5(CC)C=CCN6CC[C@]43[C@@H]65)C2)C1 [Vincristine (sulfate)]
inactive: 1 nM -1.47% | 8.33 nM -1.12% | 100 nM 0.94% | 833.33 nM 0.14% | 10000 nM -0.29%

c1ccc(-c2nc(CN3CCN(c4ncccn4)CC3)c[nH]2)cc1
inactive: 1 nM -2.28% | 8.33 nM -0.03% | 100 nM -3.72% | 833.33 nM -0.79% | 10000 nM -1.23%

O=C(O)[C@@H]1C[C@@H](O)CN1 [L-hydroxyproline]
inactive: 1 nM -3.79% | 8.33 nM -1.12% | 100 nM -0.27% | 833.33 nM -1.36% | 10000 nM -3.93%

CC(=O)Oc1ccccc1C(=O)Nc1ncc([N+](=O)[O-])s1 [nitazoxanide]
inactive: 1 nM 4.76% | 8.33 nM -3.73% | 100 nM -1.27% | 833.33 nM -0.63% | 10000 nM 8.82%

CN(C)C(=N)NCCC[C@H](N)C(=O)O [asymmetrical-dimethylarginine]
inactive: 1 nM -0.33% | 8.33 nM -0.09% | 100 nM -1.65% | 833.33 nM 0.84% | 10000 nM 1.97%

Nc1cccc(-c2cc3c(Oc4cccc(O)c4)ncnc3[nH]2)c1
inactive: 1 nM 4.09% | 8.33 nM 0.18% | 100 nM -2.41% | 833.33 nM -3.87% | 10000 nM -11.4%

Cc1ccc(F)c(NC(=O)Nc2ccc(-c3cccc4[nH]nc(N)c34)cc2)c1 [linifanib]
inactive: 1 nM -2.72% | 8.33 nM -3.15% | 100 nM -4.95% | 833.33 nM -2.75% | 10000 nM -2.71%
